Compounds with a hit are over-represented: about 15% of the library has one in this group of screens.
ELG1 DNA repair – qHTS screen for small molecules that inhibit ELG1-dependent DNA repair in human embryonic kidney (HEK293T) cells expressing luciferase-tagged ELG1; AID 504467, 2011; 2.3% of 330,000 active; HEK293T ELG1-luciferase reporter, luminescence, 16 h; DNA damage induced by 5-fluorouridine; Potency, µM (titrated, usually from 46.1 µM), for inactives: top-dose activity change, negative = inhibition, actives largely listed as inhibitors; note: nearly all actives have a fitted effect of over 55% in size
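Cells (2,000 per well) received 5-fluorouridine plus test compound or DMSO and were incubated 16 hr at 37 °C, 5% CO2. Luciferase activity was read by luminescence 30 min after ONE-Glo addition; signal suppression marked inhibition of damage-induced ELG1 function.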
VP16 counter – VP16 counterscreen qHTS for inhibitors of ROR gamma transcriptional activity; Potency, µM (doses to about 53.6 µM), inactives show top-dose activity, negative = inhibition, usual class: inhibitors; 3.5% of 310,000 active; Drosophila S2 Gal4-VP16 UAS-luciferase, luminescence, 20 h; AID 2546, 2010;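 note: Gal4-VP16 expression switched on by copper sulfate through the metallothionein promoter; nearly all actives have a fitted effect of over 50% in size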
DT40 TDP1 no CPT – qHTS for Inhibitors of human tyrosyl-DNA phosphodiesterase 1 (TDP1): qHTS in cells in absence of CPT; DT40 Tdp1-/- hTDP1 cells, no CPT, ATP luminescence, 48 h; Potency, µM (series often up to 46.2 µM), for inactives: at the highest dose activity change, negative = growth inhibition, most hits filed as inhibitors; 15% of 420,000 active; AID 686978, 2013; note: nearly all actives have a fitted effect of over 55% in size
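Readout: luminescence from CellTiter-Glo after 30 min in the dark at RT. Cells: DT40 Tdp1-/- with stable hTDP1, 400/well. Exposure: compounds alone, ≥48 hr, 37 °C.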
12-LOX inh – Primary qHTS assay for inhibitors of human arachidonate 12S-lipoxygenase (ALOX12): Round 2; Polyunsaturated fatty acid lipoxygenase ALOX12 (Homo sapiens), P18054; purified 12hLO, xylenol orange hydroperoxide absorbance; Potency, µM (series often up to 108 µM), without a hit: at the top dose activity change, negative = inhibition, hits mostly inhibitors; 1.1% of 580,000 active; AID 1671190, 2021
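Purified human 12hLO at 150 nM in 25 mM Hepes, 0.01% Triton X-100, pH 7.0, preincubated 15 min at room temperature with compound. Reaction started with 40 uM arachidonic acid, 30 min at room temperature. Hydroperoxide measured by Fe-xylenol orange, 573/405 nm absorbance ratio.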
DT40 TDP1 CPT – qHTS for Inhibitors of human tyrosyl-DNA phosphodiesterase 1 (TDP1): qHTS in cells in presence of CPT; Potency, µM (doses to about 46.2 µM), inactives show top-dose activity change, negative = growth inhibition, actives largely listed as inhibitors; chicken DT40 Tdp1-/-;hTDP1 cells + 20 nM CPT, ATP luminescence, 48 h; 12% of 420,000 active; note: nearly all actives have a fitted effect of over 55% in size
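Chicken DT40 Tdp1-/- cells complemented with human TDP1, 400 cells/well, exposed to compounds plus 20 nM camptothecin for at least 48 h at 37 C; viability read as ATP content by CellTiter-Glo luminescence.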
RORg inh – qHTS for inhibitors of ROR gamma transcriptional activity | Nuclear receptor ROR-gamma (Mus musculus), P51450 | Drosophila S2 Gal4-RORgamma UAS-luciferase reporter, 20 h | Potency, µM (doses to about 53.6 µM), without a hit: at the top dose activity change, negative = inhibition, most hits filed as inhibitors | 5.4% of 310,000 active; note: nearly all actives have a fitted effect of over 60% in size
Target sequence (P51450 whole entry, looked up, the tested form may be a part): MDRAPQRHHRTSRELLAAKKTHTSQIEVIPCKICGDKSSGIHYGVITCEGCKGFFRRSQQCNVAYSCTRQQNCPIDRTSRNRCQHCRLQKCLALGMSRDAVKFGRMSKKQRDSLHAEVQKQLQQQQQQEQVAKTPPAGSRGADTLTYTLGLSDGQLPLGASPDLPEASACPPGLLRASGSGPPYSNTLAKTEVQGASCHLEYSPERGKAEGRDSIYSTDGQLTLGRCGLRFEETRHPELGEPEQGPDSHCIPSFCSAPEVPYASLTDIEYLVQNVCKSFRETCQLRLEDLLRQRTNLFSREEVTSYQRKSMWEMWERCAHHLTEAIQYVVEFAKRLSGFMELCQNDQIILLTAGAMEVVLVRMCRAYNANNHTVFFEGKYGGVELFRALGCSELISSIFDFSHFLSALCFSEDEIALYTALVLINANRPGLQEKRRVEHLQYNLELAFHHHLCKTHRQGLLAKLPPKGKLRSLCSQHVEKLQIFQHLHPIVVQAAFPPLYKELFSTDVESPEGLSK
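Schneider cells (Drosophila), stable Gal4 DBD–ROR gamma + UAS-luc; 1 hr cmpd preincubation; Cu2+ induction 700 uM final; 20 hr ambient; luminescence.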
* = called active by the depositor; ? = inconclusive; nt = not tested or not shown; ! = a repeat was not active; [ ] = another dose, or the depositor's remark. Calls come from the whole dose curve; as a rule, active = well fitted curve in the direction sought with a large enough effect; inconclusive = small, poorly fitted or top-dose-only effect, or another doubt; inactive = no such curve, though single readings can be large; an effect the other way counts as inactive or inconclusive. % is set by controls: 0 for no effect and ±100 for the full control effect; potency is the fitted concentration of half-maximal effect.

SMILES	ELG1 DNA repair	VP16 counter	DT40 TDP1 no CPT	12-LOX inh	DT40 TDP1 CPT	RORg inh
O=C(CCCOc1ccc(Cl)cc1Cl)N/N=C/c1ccc(Cl)cc1	9%	?	23µM*	-17%	?	-41%
Cc1ccc(-c2nc(C=Nc3ccccc3)c(O)o2)cc1	?	-12%	-27%	?	-15%	-28%
O=C(Nc1ccncc1)c1ccc(NS(=O)(=O)c2cccc(F)c2)cc1	-21%	-11%	21µM*	14%	?	32%
CCOCCNc1nccc(C2(c3ccccc3Cl)CCNCC2)n1	nt	nt	nt	4%	nt	nt
CCOC(=O)c1cc(CC)sc1NC(=O)CN1CCN(C(=O)c2ccco2)CC1	-19%	-6%	-22%	-5%	?	?
CC(C)CN(CC(C)C)C(=S)Nc1ccc(Cl)cc1	-1%	20µM*	?	-4%	-1%	4µM*
CC1CCC(n2c(=S)[nH]c3ccccc3c2=O)CC1 (stereo not drawn)	?	1µM*	?	?	-10%	0.2µM*
CN(C)c1ccc(C(=O)/C=C/c2ccco2)cc1	?	?	?	?	15µM*	?
Fc1ccc(CN2C[C@@H](F)[C@@H](OCc3nc4ccccc4o3)C2)cc1	nt	nt	nt	56%[176 µM]	nt	nt
COCc1cc(OC)nc(-c2csc(C)n2)n1	-7%	-23%	6%	?	4%	11µM*
COc1ccc(/C=C/C(=O)c2cc(Br)ccc2O)cc1OC	?	-16%	-29%	-8%	-26%	9%
O=C(OCC(=O)N1CCN(C(=O)c2ccco2)CC1)c1ccccc1C(=O)c1ccccc1	-6%	-2%	-16%	335%	-27%	-4%
COc1ccc(-c2nc(-c3ccccc3)c(-c3cc([N+](=O)[O-])ccc3C)[nH]2)cc1O	?	?	15µM*	?	?	?
COCCN1C(=O)c2cccn2CC1CNS(=O)(=O)c1ccccc1 (stereo not drawn)	nt	nt	nt	26%	nt	nt
COC(=O)c1ccc(N(C(=O)CNC(=O)c2ccco2)C(C(=O)NC2CCCC2)c2ccco2)cc1 (stereo not drawn)	-1%	4%	23µM*	72%[57.4 µM]	?	-14%
C[C@]12CCC3c4ccc(O)cc4CCC3C1CCC2OC(=O)CCC1CCCC1 (stereo partly drawn)	nt	-28%	2%	nt	3%	1%
Cc1cccc(NC(=S)NC(=O)CC2CC(C)(C)OC2=O)c1 (stereo not drawn)	-4%	-18%	-19%	-10%	-8%	11µM*
Cc1cc(C)c(NS(=O)(=O)c2ccc(-c3cnc(C4CC4)o3)cc2)c(C)c1	nt	nt	0.018µM*	-23%	0.58µM*	nt
CCOC(=O)c1ccc(NC(=O)c2cccc(S(=O)(=O)N3CCOCC3)c2)cc1	23µM*	-10%	12µM*	2%	?	?
COc1ccc(-c2nn(-c3ccccc3)cc2CN2CCCC(C#N)C2)c(F)c1 (stereo not drawn)	nt	nt	nt	17%	nt	nt
CN(C1=C(N2CCOCC2)C(=O)c2ccccc2C1=O)c1ccccc1	-14%	-26%	16µM*	-2%	13µM*	14µM*
COCCCNC(=O)C1CCN(S(=O)(=O)c2ccc3c(ccn3C)c2)CC1	nt	nt	nt	11%	nt	nt
CCn1c(=O)c2sccc2n2c(CCCC(=O)Nc3ccc(C)cc3)nnc12	nt	nt	?	-14%	?	nt
NC(=O)C1CCN(C(=O)Cn2ccc3c(Cl)cccc32)CC1	nt	nt	nt	0%	nt	nt
CC1(C(=O)Nc2ccc(F)c(Cl)c2)Cc2c(-c3ccc(C(N)=O)cc3)ccnc2O1 (stereo not drawn)	nt	nt	18µM*	?	21µM*	nt
SMILES	ELG1 DNA repair	VP16 counter	DT40 TDP1 no CPT	12-LOX inh	DT40 TDP1 CPT	RORg inh
COc1ccc(/C=C2/C(=O)c3ccccc3OC2c2ccccc2)cc1 (stereo not drawn)	nt	nt	nt	-5%	nt	nt
CCOC(=O)N1CCN(C(=S)NC(=O)c2ccc(Br)cc2)CC1	-18%	1.3µM*	13µM*	?	?	0.56µM*
CCOC(=O)c1oc2cc(OCC(=O)c3ccccc3)ccc2c(=O)c1-c1ccc2c(c1)OCCO2	nt	nt	nt	6%	nt	nt
O=C(Nc1nc(-c2ccc(Cl)cc2)cs1)C1=COCCO1	?	nt	23µM*	?	23µM*	nt
C/C(=N\Nc1ccc(S(=O)(=O)N2CCCCC2)cn1)c1ccc(O)cc1	?	nt	15µM*	7%	?	nt
C[C@]12CCC(=O)C=C1CC[C@@H]1[C@@H]2[C@@H](O)C[C@@]2(C)[C@H]1CC[C@]2(O)C(=O)COC(=O)CCC(=O)O	23%	1%	8.4µM*!	-13%	?	?
Cc1cc(C(=O)N2CCCCCC2)sc1C	nt	nt	nt	5%	nt	nt
CCc1nc2c(OCc3ccccc3)cccn2c1N(C)C(C)=O	nt	nt	-2%	1%	-2%	nt
COc1ccc(-c2c(C#Cc3ccsc3)c3cc(-c4ccc5[nH]ccc5c4)ccc3n2C)cc1	6%	nt	?	-57%	-23%	nt
COc1cc(OC)cc(-c2c(C#Cc3ccsc3)c3cc(-c4ccc(OC)c(OC)c4)ccc3n2C)c1	16%	nt	-15%	?	-9%	nt
CCCCOc1ccc(/C=N/NC(=O)c2csc(C)c2C)cc1	?	?	?	11%	?	11µM*
O=C(c1cccs1)N(CC1CCCO1)c1nc(-c2ccccc2)cs1 (stereo not drawn)	?	-1%	?	0%	21µM*	5%[10 µM]
Cc1ccc(S(=O)(=O)NCCc2csc(-c3ccc(Cl)cc3)n2)cc1	nt	nt	12µM*	?	12µM*	nt
